Source: PubChem BioAssay
TbPYK inhibitor = blocks Trypanosoma brucei pyruvate kinase; Q57TT1; TbPYK enzyme, Kinase-Glo Plus ATP luminescence, 45 min; Potency, µM (highest dose often 76.8 µM), without a hit: at the highest dose activity, negative = inhibition, hits mostly inhibitors; actives 0.12% (n = 410,000); AID 624173; active means well fitted curve in the direction sought with a large enough effect; inconclusive means small, poorly fitted or top-dose-only effect, or another doubt; inactive means no such curve, though single readings can be large; an effect the other way counts as inactive or inconclusive; further: potency means the concentration at half of the fitted maximal effect; on the % scale 0 is the no-effect control and ±100 the full control effect; nearly all actives have a fitted effect of over 50% in size
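Luminescence from Kinase-Glo Plus, added after a 45-minute room-temperature reaction, served as the end-point read-out. The enzyme and substrate were preincubated with compound before ADP (130 uM final) initiated turnover. Concentration-effect curves came from normalized qHTS data.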
LmPK inhibitor = blocks Leishmania mexicana pyruvate kinase activity; actives 0.37% (n = 290,000); Potency, µM (titrated, usually from 57.5 µM), without a hit: at the top dose activity change, negative = inhibition, actives largely listed as inhibitors; Q27686; purified LmPK, Kinase-Glo ATP luminescence, 1 h; active means well fitted curve in the direction sought with a large enough effect; inconclusive means small, poorly fitted or top-dose-only effect, or another doubt; inactive means no such curve, though single readings can be large; an effect the other way counts as inactive or inconclusive; further: potency means the concentration at half of the fitted maximal effect; on the % scale 0 is the no-effect control and ±100 the full control effect
Target sequence (Q27686 whole entry, looked up): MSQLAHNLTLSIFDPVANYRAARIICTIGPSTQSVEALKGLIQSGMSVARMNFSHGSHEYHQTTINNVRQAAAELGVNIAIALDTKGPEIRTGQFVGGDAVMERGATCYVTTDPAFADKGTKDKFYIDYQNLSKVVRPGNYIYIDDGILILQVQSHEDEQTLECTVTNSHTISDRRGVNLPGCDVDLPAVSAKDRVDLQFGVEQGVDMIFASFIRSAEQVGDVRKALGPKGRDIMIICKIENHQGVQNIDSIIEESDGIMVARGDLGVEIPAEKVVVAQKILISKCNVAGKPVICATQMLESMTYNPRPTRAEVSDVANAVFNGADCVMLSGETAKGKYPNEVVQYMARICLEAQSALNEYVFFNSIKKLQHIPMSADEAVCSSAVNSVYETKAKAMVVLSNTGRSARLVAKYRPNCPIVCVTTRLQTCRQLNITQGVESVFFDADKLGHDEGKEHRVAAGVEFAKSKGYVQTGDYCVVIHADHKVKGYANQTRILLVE
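In 50 mM imidazole pH 7.2 with 7 mM MgCl2, LmPK (0.1 nM) turned over PEP (0.5 mM) and ADP (0.1 mM) for 1 h at room temperature. Luciferase read-out of ATP.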
Shiga toxin inh = blocks Shiga toxin action in Vero cells | Vero cells, Shiga toxin protein synthesis inhibition reporter | inhibition, % at 38.7 µM | actives 9.2% (n = 290,000) | AID 2315; in the data active means inhibition mostly above about 28%, no sharp cut-off; inactive means mostly below about 43%; further: 0% is about no effect
CHX counter = affects cycloheximide protein synthesis inhibition readout, counter-screen | cell reporter, cycloheximide protein synthesis inhibition counterscreen | max response, % | actives 12% (n = 300,000) | AID 2314; in the data active means max response mostly above about 13%, no sharp cut-off; inactive means mostly below about 14%; further: read at 38.3 µM for the half of the compounds with a filed dose; 0% is about no effect
NS1 function inh = blocks influenza NS1 protein function. Potency, µM (doses to about 46.1 µM), without a hit: top-dose activity, positive = more growth. actives 0.4% (n = 270,000); further: potency means the concentration at half of the fitted maximal effect; actives are rising curves; nearly all actives have a fitted effect of over 50% in size
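In this qHTS, NS1 from influenza A is expressed in budding yeast, where it slows growth. Cells are switched from glucose to 2% galactose medium (pH 6.0, -URA), treated with compound, and growth recovery is read at OD600.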
SARS PLpro yeast = SARS-CoV PLP inhibition in yeast | S. cerevisiae expressing SARS-CoV PLpro, growth rescue | Potency, µM (series often up to 32.9 µM), for inactives: at the top dose activity, positive = growth rescue, most hits filed as activators | actives 0.19% (n = 330,000) | AID 485353; further: potency means the concentration at half of the fitted maximal effect; 0% is about no effect; nearly all actives have a fitted effect of over 55% in size
* = called active by the depositor; u = inconclusive; x = no result shown; [ ] = remark or other dose. This excerpt belongs to a sample that is enriched for hits. Unless noted, the call rests on the fitted dose curve.

SMILES	TbPYK inhibitor	LmPK inhibitor	Shiga toxin inh	CHX counter	NS1 function inh	SARS PLpro yeast
CCCCOc1ccc(-c2c(C#N)c(N)nc(SCC(N)=O)c2C#N)cc1	-1.9%	0.1%	-3.6	-1.0	u	12.1%
CC(C)(C)c1ccc(OCc2ccc(C(=O)N3CCOCC3)o2)cc1	-3.4%	10.8%	114.9*	53.6*	-0.8%	-2.4%
COc1ccc2c(c1OC)C(=O)N(c1cccc(C)c1)C2	-15.9%	14.1µM*	49.1*	41.0*	-36.5%	-24.3%
Cc1ccsc1C1NC(=O)c2ccccc2N1 (centres undefined)	-21.1%	3.5%	22.3	22.8*	0.6%	3.5%
Cc1ccc(-n2c(=O)c3sc4ccccc4c3n(CC(=O)NC3CCCC3)c2=O)cc1C	4.3%	x	x	x	x	x
CC(C)c1nc(C#N)c(NCCCn2ccnc2)o1	34.5%	-2.1%	-16.0	5.1	4.1%	-2.0%
CN(CC1CCCCO1)C(=O)c1cc(COc2ccc(F)cc2Cl)on1 (centres undefined)	4.0%	-0.2%	-11.4	-2.4	5.3%	-0.4%
CC(C)CC(=O)Nc1cccc(-c2cn3ccsc3n2)c1	-1.4%	-9.7%	36.4*	31.6*	-4.0%	-0.5%
COc1cc(C)ccc1OCc1cc(C(=O)N(Cc2nccn2C)C(C)C)no1	2.9%	0.4%	86.5*	73.4*	-14.1%	-3.3%
COc1ccc(NC(=O)CSc2ccccc2)c([N+](=O)[O-])c1	-0.8%	0.0%	98.8*	60.2*	x	-0.1%
O=C(Nc1nc(-c2ccccc2)cs1)c1cccc([N+](=O)[O-])c1	0.7%	-2.9%	100.0*	50.5*	2.7%	2.1%
Cc1oc2cc3oc(=O)c(CCC(=O)NCCCn4ccnc4)c(C)c3cc2c1C	-15.3%	-3.4%	15.2	7.8*	9.8%	-1.1%
O=C1C=C(C#Cc2ccc(Oc3ccccc3)cc2)C[C@@H](c2ccc(F)cc2)C1	2.2%	x	x	x	x	x
Cc1ccccc1CCNC(=O)c1ccc2c(c1)nc1n2CCC(C)C1 (centres undefined)	-1.6%	x	x	x	x	x
c1cncc(-c2nc3cc4ccccc4cc3[nH]2)c1	-2.5%	u	61.8*	45.5*	-75.2%	-16.7%
Cc1ccc(C(=O)N/N=C/c2ccc(-c3ccccc3[N+](=O)[O-])o2)cn1	-19.6%	-1.5%	20.4	18.8*	-27.8%	-6.0%
c1ccc(-c2nc3cc(Oc4ccc5oc(-c6ccccn6)nc5c4)ccc3o2)nc1	x	x	x	x	2.0%	x
COC(=O)C1=C(C(=O)OC)[C@]2([C@@H]3CCCCN[C@@H](Cc4ccccc4)C(=O)N3Cc3ccccc3)C=C[C@H]1O2	1.4%	x	x	x	x	x
O=C(O)C1OC(C(=O)O)C(C(=O)O)C1C(=O)O (centres undefined)	-12.7%	x	x	x	x	x
CCC(C)CC(C)CC(C)C(=O)/C=C(/O)C(C)CC(C)C/C=C/C(C)C(O)C(C)C(O)CC1CCC(C)(C)O1 (centres undefined)	x	x	-12.2	-14.0	x	x
COC(=O)c1c(Oc2ccc(OC)cc2)nnc(-c2ccccc2)c1-c1ccccc1	0.3%	x	x	x	x	x
O=C(NCc1ccc(F)cc1)C(=O)NCC1OCCN1S(=O)(=O)c1cc(F)ccc1F (centres undefined)	-2.7%	x	x	x	x	x
CCN(CC)Cc1c(O)ccc2c(=O)c(-c3ccc(Cl)cc3)coc12	-3.7%	-3.8%	10.1	9.7	-7.6%	1.4%
Cc1cc(C)cc(-n2c(SCC(=O)NCc3ccc4c(c3)OCO4)nc3ccccc3c2=O)c1	-2.2%	0.3%	-8.7	-2.6	4.1%	3.8%
Cc1ccc(NC(=O)C2C(=O)N(CCO)C3(C)CC2c2ccccc2O3)cc1 (centres undefined)	0.5%	0.1%	32.0	22.4*	-7.4%	3.3%
SMILES	TbPYK inhibitor	LmPK inhibitor	Shiga toxin inh	CHX counter	NS1 function inh	SARS PLpro yeast
CC(=O)Oc1c(-c2ccc(Br)o2)oc2ccccc2c1=O	4.8%	-1.3%	39.2	12.8*	-119.7%	-16.1%
CCS(=O)(=O)N1CCc2cc(C(=O)N3CCN(c4cccc(C(F)(F)F)c4)CC3)ccc21	3.1%	x	x	x	x	x
Clc1cccc(Cl)c1COn1nnc2ccccc21	4.0%	-7.5%	37.3	24.9*	-68.1%	-3.5%
Cc1ccc(-n2nc3ccc(NC(=O)c4ccco4)cc3n2)cc1	0.8%	1.5%	50.9*	37.7*	-10.0%	-20.3%
CC(=O)c1ccc(NC(=O)CCc2nnc3ccc(N4CCCC4)nn23)cc1	2.9%	-8.3%	50.2*	31.5*	2.2%	1.1%
O=C(/C=C/c1ccccc1)NC(=S)Nc1ccc(N2CCOCC2)cc1	-3.5%	3.5%	9.6	-2.2	9.1%	12.6%
CCOC(=O)N1CCN(C(=O)c2ccccc2NC(=O)COc2ccccc2)CC1	-18.6%	-9.3%	108.6*	31.2*	0.9%	-1.2%
CCOC(=O)C1CCN(S(=O)(=O)c2cc3c4c(c2)C(C)C(=O)N4CCC3)CC1 (centres undefined)	6.6%	3.8%	-5.0	-0.9	2.8%	3.6%
CCN(C1CCS(=O)(=O)C1)S(=O)(=O)c1ccc(OC)c(OC)c1 (centres undefined)	-4.7%	x	x	x	x	2.9%
Cc1nnc(CN(C)C(=O)c2cc(COc3ccc(F)cc3Cl)on2)o1	-3.6%	-2.2%	93.1*	38.0*	-3.7%	23.5%
CC(C)(C)OC(=O)N1CCC(c2c(C(=O)NC3CCN(Cc4ccccc4)CC3)cnn2-c2ccc(F)cc2F)CC1	2.3%[15.4 µM]	x	x	x	x	x
COc1ccc(-n2nc(C(=O)NCC(=O)N3CCCCCC3)c3ccccc3c2=O)c(OC)c1	2.7%	0.0%	55.2	16.1*	0.1%	-0.5%
COc1ccc(CC(=O)N(C)Cc2ccc(OC(F)F)cc2)cc1S(=O)(=O)N1CCOCC1	-11.6%	x	x	x	x	x
CN(C1CCCCC1)S(=O)(=O)c1ccc(SCC(=O)C(C)(C)C)nc1	3.1%	x	x	x	x	x
CCN1CCN(c2ccc(NC(C)=O)cc2Cl)CC1	-15.5%	1.0%	6.6	1.1	1.2%	15.1%
Clc1ccc(-c2ccc(CNCc3ccccn3)o2)cc1	5.5%	-6.5%	24.2*	21.3*	3.6%	-6.0%
